Source: PubChem BioAssay AID1159580 (chemical genetic matrix, 2015)
The whole screen tested about 5,500 compounds, of which about 2,000 (36%) were called active. About 18% were inconclusive and are not listed. Rule as the data show it: active = normalized growth mostly below about 0.91 (no sharp cut-off); inconclusive = no clear call, values can overlap the other calls; inactive = mostly above about 0.92. The list shows a part of the results.

Experiment: chemical genetic growth profiling, strain panel (AID 1159580);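 also: tested at 20 µM; growth read once vehicle control cultures reached saturation at 30 °C; 1 = growth at the plate median or of vehicle wells; lower values mean less growth of the strain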
Conditions: growth OD

Measured: normalized growth

CCOC(=O)[C@H](CCc1ccccc1)N[C@@H](C)C(=O)N1CCC[C@H]1C(=O)O
inactive: S. cerevisiae deletion strains, locus YJR075W, strain HOC1, hits give low values 1.01 | S. cerevisiae deletion strains, locus YKL009W, strain mrt4, hits give low values 1.04 | S. cerevisiae deletion strains, locus YKL068W, hits give low values 0.998 | S. cerevisiae deletion strains, locus YKL085W, strain MDH1 (second series), hits give low values 1 | S. cerevisiae deletion strains, locus YKL085W, strain MDH1, hits give low values 1 | S. cerevisiae deletion strains, locus YKL160W, strain elf1, hits give low values 0.988 | S. cerevisiae deletion strains, locus YKL190W, strain CNB1, hits give low values 0.998 | S. cerevisiae deletion strains, locus YKR001C, strain vps1, hits give low values 1.02 | S. cerevisiae deletion strains, locus YKR026C, strain gcn3, hits give low values 1 | S. cerevisiae deletion strains, locus YKR091W, strain srl3, hits give low values 0.994 | S. cerevisiae deletion strains, locus YLL001W, strain dnm1, hits give low values 0.981 | S. cerevisiae deletion strains, locus YLL026W, hits give low values 0.989 | S. cerevisiae deletion strains, locus YLL041C, strain sdh2, hits give low values 1.01 | S. cerevisiae deletion strains, locus YLR027C, strain aat2, hits give low values 0.985 | S. cerevisiae deletion strains, locus YLR039C, strain RIC1, hits give low values 1 | S. cerevisiae deletion strains, locus YLR058C, strain SHM2, hits give low values 1.01 | S. cerevisiae deletion strains, locus YLR102C, strain apc9, hits give low values 1.02 | S. cerevisiae deletion strains, locus YLR113W, strain HOG1, hits give low values 1.05 | S. cerevisiae deletion strains, locus YLR221C, strain rsa3, hits give low values 0.975 | S. cerevisiae deletion strains, locus YLR258W, strain gsy2, hits give low values 0.992 | S. cerevisiae deletion strains, locus YLR262C, strain YPT6 (second series), hits give low values 0.998 | S. cerevisiae deletion strains, locus YLR262C, strain YPT6, hits give low values 1.03 | S. cerevisiae deletion strains, locus YLR268W, strain sec22, hits give low values 1.01 | S. cerevisiae deletion strains, locus YLR320W, strain mms22, hits give low values 0.984 | S. cerevisiae deletion strains, locus YLR330W, strain CHS5, hits give low values 1 | S. cerevisiae deletion strains, locus YLR342W, strain FKS1 (second series), hits give low values 1 | S. cerevisiae deletion strains, locus YLR342W, strain FKS1, hits give low values 0.994 | S. cerevisiae deletion strains, locus YLR357W, strain rsc2, hits give low values 0.938 | S. cerevisiae deletion strains, locus YLR370C, strain arc18, hits give low values 0.994 | S. cerevisiae deletion strains, locus YLR371W, strain rom2, hits give low values 1.02 | S. cerevisiae deletion strains, locus YLR384C, strain iki3, hits give low values 1 | S. cerevisiae deletion strains, locus YLR418C, strain cdc73, hits give low values 1.01 | S. cerevisiae deletion strains, locus YML016C, strain PPZ1, hits give low values 1.01 | S. cerevisiae deletion strains, locus YML032C, strain rad52, hits give low values 1.02 | S. cerevisiae deletion strains, locus YML120C, strain ndi1, hits give low values 1.03 | S. cerevisiae deletion strains, locus YML124C, strain tub3, hits give low values 1.01 | S. cerevisiae deletion strains, locus YMR058W, strain fet3, hits give low values 1.01 | S. cerevisiae deletion strains, locus YMR078C, strain ctf18, hits give low values 1.01 | S. cerevisiae deletion strains, locus YMR125W, strain sto1, hits give low values 0.991 | S. cerevisiae deletion strains, locus YMR129W, hits give low values 1.01 | S. cerevisiae deletion strains, locus YMR205C, strain PFK2, hits give low values 0.973 | S. cerevisiae deletion strains, locus YMR223W, strain ubp8, hits give low values 1.02 | S. cerevisiae deletion strains, locus YMR231W, strain pep5, hits give low values 0.988 | S. cerevisiae deletion strains, locus YMR263W, strain SAP30, hits give low values 1.01 | S. cerevisiae deletion strains, locus YMR307W, strain GAS1, hits give low values 1.02 | S. cerevisiae deletion strains, locus YNL067W, strain RPL9B, hits give low values 1.01 | S. cerevisiae deletion strains, locus YNL071W, strain lat1, hits give low values 1.01 | S. cerevisiae deletion strains, locus YNL128W, strain TEP1, hits give low values 1.02 | S. cerevisiae deletion strains, locus YNL183C, strain NPR1, hits give low values 0.973 | S. cerevisiae deletion strains, locus YNL209W, strain ssb2, hits give low values 0.986 | S. cerevisiae deletion strains, locus YNL233W, strain BNI4, hits give low values 1 | S. cerevisiae deletion strains, locus YNL248C, strain rpa49, hits give low values 1.03 | S. cerevisiae deletion strains, locus YNL250W, strain rad50, hits give low values 1.01 | S. cerevisiae deletion strains, locus YNL271C, strain bni1, hits give low values 1.02 | S. cerevisiae deletion strains, locus YNL298W, strain CLA4, hits give low values 1.04 | S. cerevisiae deletion strains, locus YNL307C, strain MCK1, hits give low values 1.04 | S. cerevisiae deletion strains, locus YNL322C, strain KRE1 (second series), hits give low values 0.963 | S. cerevisiae deletion strains, locus YNR049C, strain mso1, hits give low values 1 | S. cerevisiae deletion strains, locus YNR052C, strain pop2, hits give low values 1.01 | S. cerevisiae deletion strains, locus YOL006C, strain TOP1, hits give low values 1.04 | S. cerevisiae deletion strains, locus YOL012C, strain htz1 0.639 | S. cerevisiae deletion strains, locus YOL147C, strain pex11, hits give low values 1.01 | S. cerevisiae deletion strains, locus YOR001W, strain rrp6, hits give low values 1 | S. cerevisiae deletion strains, locus YOR061W, strain CKA2, hits give low values 1.01 | S. cerevisiae deletion strains, locus YOR069W, strain VPS5, hits give low values 0.992 | S. cerevisiae deletion strains, locus YOR070C, strain gyp1, hits give low values 0.963 | S. cerevisiae deletion strains, locus YOR080W, strain dia2, hits give low values 0.997 | S. cerevisiae deletion strains, locus YOR083W, strain WHI5, hits give low values 0.934 | S. cerevisiae deletion strains, locus YOR106W, strain vam3, hits give low values 0.977 | S. cerevisiae deletion strains, locus YOR136W, strain idh2, hits give low values 1.02 | S. cerevisiae deletion strains, locus YOR144C, strain elg1, hits give low values 1.01 | S. cerevisiae deletion strains, locus YOR184W, strain ser1, hits give low values 1.04 | S. cerevisiae deletion strains, locus YOR231W, strain MKK1, hits give low values 1.04 | S. cerevisiae deletion strains, locus YOR265W, strain rbl2, hits give low values 0.992 | S. cerevisiae deletion strains, locus YOR270C, strain vph1, hits give low values 0.999 | S. cerevisiae deletion strains, locus YOR290C, strain snf2, hits give low values 0.988 | S. cerevisiae deletion strains, locus YOR316C, strain cot1, hits give low values 1.02 | S. cerevisiae deletion strains, locus YPL051W, strain arl3, hits give low values 0.954 | S. cerevisiae deletion strains, locus YPL078C, strain atp4, hits give low values 0.993 | S. cerevisiae deletion strains, locus YPL106C, strain sse1, hits give low values 0.922 | S. cerevisiae deletion strains, locus YPL240C, strain hsp82, hits give low values 0.994 | S. cerevisiae deletion strains, locus YPL241C, strain CIN2, hits give low values 0.999 | S. cerevisiae deletion strains, locus YPL256C, strain CLN2, hits give low values 1.05 | S. cerevisiae deletion strains, locus YPR119W, strain clb2, hits give low values 1.02 | S. cerevisiae deletion strains, locus YPR141C, strain kar3, hits give low values 1.01 | S. cerevisiae deletion strains, locus YPR163C, strain tif3, hits give low values 1.02 | S. cerevisiae deletion strains, locus YPR167C, strain met16, hits give low values 1.02 | S. cerevisiae deletion strains, strain wtn01, hits give low values 1.01 | S. cerevisiae strains, strain wild type, hits give low values 1
